Compounds with a hit are over-represented: about 3.3% of the library has one in this group of screens.
Smad3 FoxH1 inh: inhibitors of human Smad3 transcription factor binding; P84022; TR-FRET Smad3/Dy647-FoxH1 peptide binding, europium anti-His; inhibition, % at 25 µM; hit rate 0.29% among 88,000; AID 630;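 active = compounds that reduce the energy-transfer binding signal between the protein and its labelled peptide by more than half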;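 also: 0% = Smad3 plus labelled peptide maximal FRET and 100% = peptide-only background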
Target sequence (P84022 whole entry, looked up): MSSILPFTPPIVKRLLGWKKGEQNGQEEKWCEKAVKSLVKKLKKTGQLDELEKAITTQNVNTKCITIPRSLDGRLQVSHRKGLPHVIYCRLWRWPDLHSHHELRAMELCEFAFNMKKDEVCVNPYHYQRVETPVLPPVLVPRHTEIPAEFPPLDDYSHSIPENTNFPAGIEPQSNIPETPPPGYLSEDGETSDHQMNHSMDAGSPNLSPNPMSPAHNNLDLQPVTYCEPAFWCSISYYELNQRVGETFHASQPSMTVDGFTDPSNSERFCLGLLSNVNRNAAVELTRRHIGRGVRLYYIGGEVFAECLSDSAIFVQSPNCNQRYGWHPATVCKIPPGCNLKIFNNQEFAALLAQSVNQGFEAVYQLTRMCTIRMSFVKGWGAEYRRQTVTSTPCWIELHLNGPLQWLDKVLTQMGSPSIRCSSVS
ERa SRC1 pot: enhances coactivator binding to human estrogen receptor alpha; coactivator binding (% of control), % at 25.6 µM; P03372; hit rate 1.3% among 86,000; TR-FRET ERalpha-LBD/SRC-Cy5 coactivator binding, 2 h; 100 = basal binding, no effect; in the data active = activity above about 200%;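 also: binding measured in presence of low estradiol as agonist stimulus; 0% = peptide alone without receptor and 100% = receptor with peptide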
FAK inh: FAK (human) kinase inhibition; Q05397; biochemical FAK kinase activity assay; inhibition, %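 (tested at 7 µM)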; hit rate 0.84% among 97,000; in the data active = inhibition above about 19%;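 also: 0% = DMSO and 100% = reference compound high control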
ERa SRC1 inh: ER-alpha (human) coactivator binding inhibition; hit rate 1.7% among 86,000; inhibition, % at 25.6 µM; P03372; AID 629; TR-FRET ER-alpha LBD / SRC-1 peptide, estradiol-bound; in the data active = inhibition above about 50%;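 also: 0% = receptor plus peptide control and 100% = peptide only without receptor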
ERb coact inh: ER-beta (human) coactivator binding inhibition. Q92731. TR-FRET ER-beta LBD / SRC1-Cy5 peptide binding; receptor agonist-loaded with 1 µM estradiol. inhibition, % at 25.6 µM. hit rate 1.3% among 86,000;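 active = compounds whose percent inhibition of the receptor-coactivator binding signal exceeds about 50% in the single-dose screen, limit read from the data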;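 also: 0% = receptor plus peptide wells without compound and 100% = peptide-only wells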
* marks the source's active call; other numbers are inactive results; [ ] = another dose, or the depositor's remark.

What do the screens show for `CC12CN3CC(C)(CN(C1)C31CCSCC1)C2=O`?
Smad3 FoxH1 inh: -10; ERa SRC1 pot: 121; FAK inh: -3; ERa SRC1 inh: -9; ERb coact inh: -6

Results for O=C(O)C[C@H]1OCC=C2CN3CC[C@]45C6=CC(=O)C(=O)C([N+](=O)[O-])=C6N[C@H]4[C@H]1[C@H]2C[C@H]35 ?
Smad3 FoxH1 inh: 58*

Results for C[C@]12CC[C@H](O)C[C@@H]1CC[C@H]1[C@H]2CC[C@@]2(C)[C@H](C3=CC(=O)OC3)[C@H](O)C[C@]12O ?
Smad3 FoxH1 inh: 16

Results for C[C@@H]1O[C@H](O[C@H]2C[C@@H](O)[C@]3(CO)[C@@H]4[C@@H](O)C[C@]5(C)[C@@H](C6=CC(=O)OC6)CC[C@@]5(O)[C@H]4CC[C@@]3(O)C2)[C@@H](O)[C@H](O)[C@H]1O ?
Smad3 FoxH1 inh: 1

Results for COc1cc2c(cc1OC)[C@@]13CCN4C=C5CCO[C@H]6CC(=O)N2[C@H]1[C@H]6[C@H]5C[C@H]43 ?
Smad3 FoxH1 inh: 9

Results for Cn1c(=O)cc(SCC(=O)N2CCC3(CC2)OCCO3)c2ccc(Cl)cc21 ?
Smad3 FoxH1 inh: 56*[fluorescence artefact?]; ERa SRC1 pot: 115; FAK inh: -3; ERa SRC1 inh: 3; ERb coact inh: -8

How did O=C(C1CCC(=O)N1Cc1ccccc1Cl)N1CCC2(CC1)OCCO2 (stereo not drawn) do in these assays?
Smad3 FoxH1 inh: 4; ERa SRC1 pot: 809*[fluorescence artefact?]; FAK inh: 0; ERa SRC1 inh: -6; ERb coact inh: -1

What do the screens show for `COC(=O)C(O)(c1ccc(N(C)C(=O)OC(C)C)cc1)C(F)(F)F` (stereo not drawn)?
Smad3 FoxH1 inh: 1; ERa SRC1 pot: 101; FAK inh: -1; ERa SRC1 inh: 4; ERb coact inh: 68*

What do the screens show for `Nc1cc[c]([Hg])cc1.Nc1nc2c(ncn2[C@H]2O[C@H](CO)[C@@H](O)[C@@H]2O)c(=[SH+])[nH]1`?
Smad3 FoxH1 inh: 73*

Results for O=C(c1ccc(CS(=O)(=O)c2ccccc2)o1)N1CCC2(CC1)OCCO2 ?
Smad3 FoxH1 inh: -4; ERa SRC1 pot: 33; FAK inh: 1; ERa SRC1 inh: 46; ERb coact inh: 74*[fluorescence artefact?]

What do the screens show for `CCOC(=O)N(C)c1ccc(C(O)(C(=O)OCC)C(F)(F)F)cc1` (stereo not drawn)?
Smad3 FoxH1 inh: -2; ERa SRC1 pot: 112; FAK inh: -1; ERa SRC1 inh: -4; ERb coact inh: -3

How did Clc1cccc(Cl)c1C1N2CCCN12 (stereo not drawn) do in these assays?
Smad3 FoxH1 inh: 1; ERa SRC1 pot: 122; FAK inh: 0; ERa SRC1 inh: -2; ERb coact inh: 81*[fluorescence artefact?]

What do the screens show for `O=C(O)C[SH+]CC(=O)O.O=C(O)C[SH+]CC(=O)O.[Cu]`?
Smad3 FoxH1 inh: 14

Results for CC(C)=C[C@H]1[C@H](C(=O)OCc2cc3c(cc2Cl)OCO3)C1(C)C ?
Smad3 FoxH1 inh: -3

Results for O=C1CN=C(c2cccs2)c2c(sc3c2CCCC3)N1 ?
Smad3 FoxH1 inh: -6; ERa SRC1 pot: 97; FAK inh: 2; ERa SRC1 inh: 3; ERb coact inh: 64*[fluorescence artefact?]

How did CCOc1ccccc1-n1c(O)c(C=Nc2ccc(N(CC)CC)cc2)c(=O)[nH]c1=O do in these assays?
Smad3 FoxH1 inh: -7; ERa SRC1 pot: 91; ERa SRC1 inh: 62*[fluorescence artefact?]; ERb coact inh: 33

Results for O=C(CSc1ccccc1)N1CCC2(CC1)OCCO2 ?
Smad3 FoxH1 inh: -1; ERa SRC1 pot: 121; FAK inh: 0; ERa SRC1 inh: 5; ERb coact inh: 1

Results for O=C(NCC1CC1)[C@@H]1C2c3ccccc3C(c3ccccc32)[C@@H]1C(=O)O ?
Smad3 FoxH1 inh: 10

How did Nc1nc(N)c(N=Nc2ccc([As](=O)(O)O)c(O)c2)c(N)n1 do in these assays?
Smad3 FoxH1 inh: 84*

What do the screens show for `COc1ccc(Cn2c(N)c(C(=O)NCc3ccco3)c3nc4ccccc4nc32)cc1`?
Smad3 FoxH1 inh: 4; ERa SRC1 pot: 81; FAK inh: 3; ERa SRC1 inh: 73*; ERb coact inh: 39

Results for CCOC(=O)c1c(N)n(Cc2ccco2)c2nc3ccccc3nc12 ?
Smad3 FoxH1 inh: 1; ERa SRC1 pot: 88; FAK inh: 3; ERa SRC1 inh: 14; ERb coact inh: 36

What do the screens show for `COC1=C(C)C(=O)c2c(c(COC(N)=O)c3n2C[C@@H]2[C@H]3N2C)C1=O` (stereo partly drawn)?
Smad3 FoxH1 inh: 11

Results for CCOc1ccccc1N1C(=O)NC(=O)C(CCc2ccncc2)(CCc2ccncc2)C1=O ?
Smad3 FoxH1 inh: 17; ERa SRC1 pot: 384*; FAK inh: 1; ERa SRC1 inh: -8; ERb coact inh: -16

Results for CN(C)c1ccc(NC(=O)CN2C(=O)CN=C(c3ccccc3)c3ccccc32)cc1 ?
Smad3 FoxH1 inh: 1; ERa SRC1 pot: 52; FAK inh: 8; ERa SRC1 inh: 22; ERb coact inh: 53*[fluorescence artefact?]

What do the screens show for `C/C(N[O-])=C(\C)[N+]([O-])=[Rh][Cl].CC(=N\[O-])/C(C)=N/[O-].c1ccc([PH+](c2ccccc2)c2ccccc2)cc1`?
Smad3 FoxH1 inh: -1

Results for C1C[C@@H]2CN(CCCN3CCOCC3)[C@H](C1)O2 ?
Smad3 FoxH1 inh: 4

How did CC(=O)O/C(=C1\C[C@@H]2[C@H]3CC=C4C[C@@H](OC(C)=O)CC[C@]4(C)[C@@H]3CC[C@@]2(C)C1=O)C(F)(F)F do in these assays?
Smad3 FoxH1 inh: 9

How did C[C@@H]1O[C@H](OC2[C@@H](O)[C@H](O)C(O)[C@H](O)[C@H]2O)[C@@H](N)C[C@H]1N=C(N)C(=O)O (stereo partly drawn) do in these assays?
Smad3 FoxH1 inh: 4

What do the screens show for `CCNC(C)(C)[C@@H](SS)c1ccc(Br)cc1`?
Smad3 FoxH1 inh: 96*

Results for COCC(C)OC(=O)c1c(N)n(Cc2ccco2)c2nc3ccccc3nc12 (stereo not drawn) ?
Smad3 FoxH1 inh: -7; ERa SRC1 pot: 84; FAK inh: 3; ERa SRC1 inh: 7; ERb coact inh: 58*[fluorescence artefact?]

How did CC12CN3CC(C)(CN(C1)C3c1ccncc1)C2=O (stereo not drawn) do in these assays?
Smad3 FoxH1 inh: -3; ERa SRC1 pot: 116; FAK inh: -2; ERa SRC1 inh: -5; ERb coact inh: 93*[fluorescence artefact?]

How did CN(C)c1ccc(NC(=O)CN2C(=O)CN=C(c3ccccc3)c3cc(Cl)ccc32)cc1 do in these assays?
Smad3 FoxH1 inh: 6; ERa SRC1 pot: 52; FAK inh: 17; ERa SRC1 inh: 33; ERb coact inh: 37

How did Nc1c(C(=O)NCc2ccco2)c2nc3ccccc3nc2n1Cc1ccc(F)cc1 do in these assays?
Smad3 FoxH1 inh: -1; ERa SRC1 pot: 50; FAK inh: 5; ERa SRC1 inh: 42; ERb coact inh: 25

Bioassay records: PubChem, several laboratories
